Test results from PubChem BioAssay (NCATS).
Inconclusive results are not listed. Calls of active or inactive are those of the source. The call rests on the fitted dose curve; in most records, active means well fitted inhibition curve with a large enough effect; inconclusive means small, poorly fitted or top-dose-only effect; inactive means no such curve, though single readings can be large or run the other way.

Assay: Counterscreen for APE1 Inhibitors: Fluorescent Dye Displacement Validation Assay (AID 1707)
Conditions: fluorescent dye displacement from DNA; series mostly up to 57.1 µM; activity change, negative = inhibition: at the top concentration
Excerpt: In order to distinguish true inhibitors of DNA-processing enzymes from promiscuous DNA-binding compounds among screening assay hits, we developed a homogeneous and miniaturized assay based on fluorescent dye displacement test as originally described by Tse and Boger (Accounts of Chemical Research (2004) 37: 61-69). The assay is based on the strong enhancement of fluorescence when Thiazole Orange (ThO) binds to double-stranded DNA: conversely, in the presence of a DNA-binding compound, Thiazole Orange is displaced from the DNA and its fluorescence is reduced.
Buffer. 50 mM Tris-HCl (pH7.5) containing 50mM NaCl, 2 mM MgCl2, and 0.01% Tween-20.
Buffer containing 250 nM ThO in columns 3 and 4 as negative control (no dsDNA).
Reaction mixture: 250 nM ThO and 50 nM dsDNA at final concentration dispensed throughout the plate: in columns 1, 2, 5-48. Column 1 is neutral (100% activity).
5''TAMRA- TC ACC FTC GTA CGA CTC
3'' AG TGG GAG CAT GCT GAG
where F denotes tetrahydrofuran.
Control: Pintool transfer of control compound WB64 (W4761, Sigma-Aldrich) to column 2 of all assay plates as a two-fold 16-point dilution in duplicate (concentration range 5.75 uM - 0.175 nM).
Four uL of reaction mixtures were dispensed to 1536-well Greiner black solid bottom plates. Compounds (23 nL) were transferred […] in order to measure the endpoint fluorescence using 480 nm excitation and 540 nm emission fluorescence protocol.
For `CC1CNCCN1S(=O)(=O)c1cccc2cnccc12` (stereo not given), the “activity change, negative = inhibition” value was -5.9% (inactive).
For `O=C1C2C=CC=CC2=NC(=S)N1CCN1CCC(=C(c2ccc(F)cc2)c2ccc(F)cc2)CC1` (stereo not given), the “activity change, negative = inhibition” value was 70.2% (inactive).
With `CCC(=O)N1CCN(C(=O)c2ccccc2)CC1` the “activity change, negative = inhibition” value was 1.72% (inactive).
For `CC1C(=O)N(C)C(=O)c2nc[nH]c21` (stereo not given), the “activity change, negative = inhibition” value was 0.818% (inactive).
With `Cn1cc(C(=O)OCC2CCN(CCNS(C)(=O)=O)CC2)c2ccccc21` the “activity change, negative = inhibition” value was -0.782% (inactive).
With `COc1ccccc1N1CCN(CCCCN2C(=O)c3ccccc3C2=O)CC1` the “activity change, negative = inhibition” value was 0.91% (inactive).
In the case of `C[C@@H](NCCc1ccc(O)cc1)[C@@H](O)c1ccc(O)cc1`, the “activity change, negative = inhibition” value is reported as 1.48% (inactive).
For `CC1=C(C(=O)O)N2C(=O)[C@@H](NC(=O)C(N)C3=CCC=CC3)[C@H]2SC1` (stereo not given in full), the “activity change, negative = inhibition” value was 4.36% (inactive).
For `O=C(O)C1=CC(=C(c2ccc(O)c(C(=O)O)c2)c2ccc(O)c(C(=O)O)c2)C=CC1=O`, the “activity change, negative = inhibition” value was -53.1% (inactive).
In the case of `O=C(O)CCC(=O)N1CCCC1C(=O)O` (stereo not given), the “activity change, negative = inhibition” value is reported as 1.33% (inactive).
For `CC1=C(/C=C/C(C)=C/C=C/C(C)=C\C(=O)O)C(C)(C)CCC1`, the “activity change, negative = inhibition” value was 0.449% (inactive).
For `C=CC1(C)CC(=O)C2(O)C(C)(O1)C(OC(C)=O)C(O)C1C(C)(C)CCC(O)C12C` (stereo not given), the “activity change, negative = inhibition” value was -1.64% (inactive).
For `O=c1[nH]c(=O)c2nc3ccccc3nc2[nH]1`, the “activity change, negative = inhibition” value was 103% (inactive).
In the case of `O=C(N[C@@H](Cc1ccccc1)C(=O)CCl)OCc1ccccc1`, the “activity change, negative = inhibition” value is reported as -0.377% (inactive).
For `NC(=O)CC[C@H](N)C(=O)O`, the “activity change, negative = inhibition” value was 0.871% (inactive).
For `O=c1onc2n1-c1cc(Br)ccc1OC2`, the “activity change, negative = inhibition” value was -0.349% (inactive).
For `Cn1c(=O)[nH]c2ncn(C)c2c1=O`, the “activity change, negative = inhibition” value was -0.0644% (inactive).
In the case of `NC/C=C\C(=O)O`, the “activity change, negative = inhibition” value is reported as 2.24% (inactive).
For `CN1CCCC1CCOC(C)(c1ccccc1)c1ccc(Cl)cc1` (stereo not given), the “activity change, negative = inhibition” value was 0.148% (inactive).
In the case of `NOCC(=O)O`, the “activity change, negative = inhibition” value is reported as -0.376% (inactive).
For `NC(=O)c1cc[n+](CC2=C(C(=O)O)N3C(=O)[C@@H](NC(=O)[C@@H](c4ccccc4)S(=O)(=O)[O-])[C@H]3SC2)cc1`, the “activity change, negative = inhibition” value was 7.86% (inactive).
For `Cc1cccc(C(=O)NCN2CCN(c3ccccc3C#N)CC2)c1`, the “activity change, negative = inhibition” value was -1.01% (inactive).
For `COc1cc2c(CCNC(C)=O)c[nH]c2cc1O`, the “activity change, negative = inhibition” value was 3.03% (inactive).
For `Nc1ccc(-c2ccc3ccccc3n2)cc1`, the “activity change, negative = inhibition” value was -3.55% (inactive).
With `CSC(N)=NCCC[C@H](N)C(=O)O` the “activity change, negative = inhibition” value was 1.35% (inactive).
In the case of `Nc1nc2ccc(Cl)cc2c2nc(-c3ccco3)nn12`, the “activity change, negative = inhibition” value is reported as 15.6% (inactive).
For `COC(=O)[C@H](NC(=O)c1cc(-c2ccccc2)nc2ccccc12)c1ccccc1`, the “activity change, negative = inhibition” value was 9.03% (inactive).
In the case of `NC(=O)c1ccccc1`, the “activity change, negative = inhibition” value is reported as 1.93% (inactive).
For `COC1(C2=NCCN2)COc2ccccc2O1` (stereo not given), the “activity change, negative = inhibition” value was 0.668% (inactive).
For `OC1(c2ccc(Cl)cc2)CCN(Cc2c[nH]c3ccccc23)CC1`, the “activity change, negative = inhibition” value was 0.558% (inactive).
With `COc1cc(N)c(Cl)cc1C(=O)OCCN1CCCCC1` the “activity change, negative = inhibition” value was 0.147% (inactive).
With `CC(=O)[C@H]1CCC2C3CC=C4C[C@@H](OS(=O)(=O)O)CC[C@]4(C)C3CC[C@@]21C` (stereo not given in full) the “activity change, negative = inhibition” value was 0.435% (inactive).
For `O=S(=O)(c1cccc2c(Cl)cccc12)N1CCCNCC1`, the “activity change, negative = inhibition” value was -0.798% (inactive).
In the case of `CCN(c1nc(N)c(C(=O)N=C(N)N)nc1Cl)C(C)C`, the “activity change, negative = inhibition” value is reported as 0.376% (inactive).
For `OC[C@H]1O[C@@H](n2cnc3cncnc32)[C@H](O)[C@@H]1O`, the “activity change, negative = inhibition” value was -0.804% (inactive).
With `O=C(O)[C@H]1NCCC[C@H]1C(=O)O` the “activity change, negative = inhibition” value was -1.33% (inactive).
In the case of `CCCCS(=N)(=O)CC[C@H](N)C(=O)O` (stereo not given in full), the “activity change, negative = inhibition” value is reported as -0.944% (inactive).
With `N[C@H](C(=O)O)c1cc(O)cc(O)c1` the “activity change, negative = inhibition” value was 56.4% (inactive).
In the case of `Nc1ncnc2c1ncn2C1CCCO1` (stereo not given), the “activity change, negative = inhibition” value is reported as -6.64% (inactive).
For `O=c1cc(O)cc(/C=C/c2ccc(O)c(O)c2)o1`, the “activity change, negative = inhibition” value was -4.66% (inactive).
